# Compound activity: PubChem BioAssay, National Center for Advancing Translational Sciences (NCATS)
# In the library only some 7.5% were active in any assay of this set; here they are far more common.
# TSHR antag = human thyrotropin receptor antagonism; P16473; TSHR-expressing cells, TSH-stimulated cAMP HTRF, 2 h; stronger effect = lower value; activity change, negative = inhibition, % at 11.5 µM; 330,000 compounds, 0.2% hits; AID 504810;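 active = activity change below a set negative limit, meaning inhibition stronger than a set level, cut at about -70% in these data; inconclusive = activity change between two set negative limits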
#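 Inhibition of cAMP made by TSHR-expressing cells under TSH stimulation (4nM final, EC80; 2 h, 37 deg C) is quantified with a one-step lysis HTRF kit, anti-cAMP cryptate versus cAMP-d2.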
# B2AR arrestin = agonists driving beta-arrestin recruitment to human beta2-adrenergic receptor. P07550. beta-arrestin recruitment to beta2AR, cell-based reporter. Potency, µM (top dose mostly 46.1 µM), for inactives: top-dose activation, most hits filed as activators. 330,000 compounds, 0.02% hits;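 also: potency is read from the fitted curve at half-maximal effect; 0% = DMSO controls and full agonism = EC100 isoproterenol or metaproterenol; nearly all actives have a fitted effect of over 65% in size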
# ELG1 repair inh = ELG1-dependent DNA repair inhibition; AID 504467; 330,000 compounds, 2.3% hits; Potency, µM (titrated, usually from 46.1 µM), without a hit: at the highest dose activity change, negative = inhibition, usual class: inhibitors; HEK293T ELG1-luciferase reporter, luminescence, 16 h; DNA damage induced by 5-fluorouridine; also: potency is read from the fitted curve at half-maximal effect; nearly all actives have a fitted effect of over 55% in size
#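 Step one: seed 2,000 cells per well. Step two: pin-transfer compound or DMSO alongside 5-fluorouridine. Step three: incubate 16 hr, 37 °C, 5% CO2. Step four: add ONE-Glo, wait 30 min, read luminescence.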
# VP16 counter = inhibits Gal4-VP16 luciferase reporter, ROR gamma counter-screen | AID 2546 | Drosophila S2 Gal4-VP16 UAS-luciferase, luminescence, 20 h | Potency, µM (doses to about 53.6 µM), without a hit: top-dose activity, negative = inhibition, actives largely listed as inhibitors | 310,000 compounds, 3.5% hits;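 also: Gal4-VP16 expression switched on by copper sulfate through the metallothionein promoter; potency is read from the fitted curve at half-maximal effect; nearly all actives have a fitted effect of over 50% in size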
# RORg inh = ROR gamma (mouse) transcription inhibition; 310,000 compounds, 5.4% hits; Potency, µM (highest dose often 53.6 µM), for inactives: at the top dose activity change, negative = inhibition, actives largely listed as inhibitors; Drosophila S2 Gal4-RORgamma UAS-luciferase reporter, 20 h; P51450; also: potency is read from the fitted curve at half-maximal effect; nearly all actives have a fitted effect of over 60% in size
# Target sequence (P51450 whole entry, looked up, the tested form may be a part): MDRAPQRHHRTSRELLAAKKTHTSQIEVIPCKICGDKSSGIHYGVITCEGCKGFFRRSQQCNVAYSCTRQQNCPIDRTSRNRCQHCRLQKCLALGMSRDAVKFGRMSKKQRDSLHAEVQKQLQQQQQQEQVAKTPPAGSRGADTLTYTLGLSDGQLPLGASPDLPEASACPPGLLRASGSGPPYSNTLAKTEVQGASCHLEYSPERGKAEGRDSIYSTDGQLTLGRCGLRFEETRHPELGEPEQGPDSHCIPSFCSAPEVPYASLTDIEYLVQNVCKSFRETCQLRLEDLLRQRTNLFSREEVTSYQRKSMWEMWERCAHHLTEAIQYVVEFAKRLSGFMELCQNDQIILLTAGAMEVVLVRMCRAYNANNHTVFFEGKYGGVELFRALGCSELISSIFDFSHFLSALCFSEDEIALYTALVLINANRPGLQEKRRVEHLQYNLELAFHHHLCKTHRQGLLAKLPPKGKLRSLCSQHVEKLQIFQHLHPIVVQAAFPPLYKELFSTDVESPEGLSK
#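 Stably transfected Drosophila Schneider cells are the test system, with ROR gamma fused to Gal4 and luciferase under UAS control; luminescence is read after 20 hr of 700 uM copper sulfate induction at ambient temperature.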
# Starred values were filed as active, the others as inactive; ? = inconclusive; / = no result given; ! = a repeat was not active; [ ] = another dose, or the depositor's remark. Unless noted, calls follow the shape of the dose curve; as a rule, active = well fitted curve in the direction sought with a large enough effect; inconclusive = small, poorly fitted or top-dose-only effect, or another doubt; inactive = no such curve, though single readings can be large; an effect the other way counts as inactive or inconclusive. Unless noted, % is scaled to controls: 0 for no effect and ±100 for the full control effect.
SMILES,TSHR antag,B2AR arrestin,ELG1 repair inh,VP16 counter,RORg inh
CN(C)S(=O)(=O)N1CCC(Oc2ccc(C(=O)N3CCCCCCC3)cc2)CC1,-5,0%,?,?,?
Cc1cccc(NC(=S)NNC(=O)c2ccc(O)cc2O)c1C,0,0%,10µM*,20µM*,7.9µM*
COc1ccc(C(=O)Nc2ccc3c(c2)C(=O)c2ccccc2C3=O)cc1OC,-3,-3%,14%,-9%,2%
COC(=O)c1ccc2nc(Nc3nc4c(F)cc(F)cc4s3)sc2c1,-46,0%,?,1.1µM*,0.32µM*
CCCCNc1c(C(=O)OCC)c(C)nc2c1cnn2CC,-15,/,/,?,32µM*!
CCCC(=O)Nc1ccc(C(=O)NNC(=S)NC(=O)c2cccs2)cc1,5,0%,?,-22%,10µM*
CCOC(=O)c1c(NC(=O)CSc2ncnc3ccccc23)sc(C(C)=O)c1C,10,-2%,15µM*,-7%,-4%
CCN(CC)C(=O)c1cc(C(C)(C)C)c(O)c(C(C)(C)C)c1,-12,-1%,2%,-3%,10µM*
CCCC(C)(C)C(=O)Nc1ccc(Cl)cc1,/,/,/,1%,-18%
COc1ccc(CNc2ncnc3ccc(-c4ccccc4OC)cc23)c(OC)c1,/,/,/,-10%,-5%
COc1ccc(-c2cc(C(=O)N3CCN(c4ncccn4)CC3)c3ccccc3n2)cc1,-14,0%,16µM*,/,/
CC1=C(C(=O)OC(C)C)C(c2ccccc2)NC(=S)N1C (stereo unspecified),-4,0%,-4%,?,14µM*
Cc1ccccc1NC(=S)N(CCN1CCCCC1)Cc1ccco1,8,0%,-2%,5%,-38%
CCOC(=O)C1=C(C)NC(=O)NC1c1ccc(-c2ccc(Cl)cc2)o1 (stereo unspecified),-11,0%,?,-7%,-21%
COCCn1c(C)cc(/C=C2\NC(=S)N(C)C2=O)c1C,-11,0%,29%,?,?
c1cncc(CNc2ncncc2-c2ccoc2)c1,/,/,/,-1%,-11%
C/C(CCC(C)C)=N\NC(=S)NCc1ccccc1,-9,0%,-3%,?,4µM*
CCC(Sc1ccccn1)C(=O)Nc1nnc(C)s1 (stereo unspecified),2,0%,0%,-30%,10µM*
Cn1c(CSCc2ccc(Cl)cc2)n[nH]c1=S,-11,0%,-17%,13µM*,2.8µM*
COc1ccc(-c2nnc(NC(=O)c3ccc(S(=O)(=O)N4CCc5ccccc5C4)cc3)o2)cc1,-4,4%,?,0.25µM*,0.13µM*
CC(OC(=O)c1ccc(NS(=O)(=O)c2ccc3[nH]c(=O)[nH]c3c2)cc1)C(=O)Nc1ccc(Cl)cc1 (stereo unspecified),0,0%,?,-8%,-7%
C=CCC1(CC=C)CCCN1C(=O)c1cc(COc2ccccc2SC)on1,-33,-1%,?,-20%,6%
CCn1ccnc1CN(C)Cc1cn(-c2cccc(C)c2)nc1-c1cccc(F)c1,5,0%,?,16µM*,1.6µM*
CCOC(=O)N/N=C/c1ccc(F)cc1F,-6,0%,?,-4%,2%
Cc1ccc(S(=O)(=O)N(C)CC(=O)N2CCN(c3ccccn3)CC2)cc1,-3,-1%,-19%,6%,16%
SMILES,TSHR antag,B2AR arrestin,ELG1 repair inh,VP16 counter,RORg inh
COc1cc(OC)cc(C(=O)NC(=S)N(Cc2ccccc2)C(C)C)c1,22,0%,?,0.89µM*,0.5µM*
CCCC(=O)NC(c1ccccc1Cl)c1ccc2cccnc2c1O (stereo unspecified),-2,0%,?,4.5µM*,2.8µM*
N=C1SC(c2ccccc2)C(=O)N1c1ncc(Cc2ccccc2)s1 (stereo unspecified),-31,-1%,?,7.9µM*,7.1µM*
COc1ccc(-c2nn(-c3ccccc3)cc2/C=N/N=C(N)N)cc1OC,-6,-1%,?,-7%,25%
COc1ccc(-n2c(/C=C(\C)O)nc(=O)c3c(C)cc(C)nc32)cc1,26,0%,8.2µM*,-1%,0%
Cc1nc2ccc(-c3nc4cc(N)ccc4o3)cc2[nH]1,-3,0%,?,?,16µM*
Cc1cc(C(=O)CN2C(=O)CN(C)C2=O)c(C)n1-c1cccc(S(=O)(=O)N2CCOCC2)c1,-3,0%,?,-8%,1%
O=C(O)C(c1ccccc1)N1C(=O)c2ccccc2C1=O (stereo unspecified),20,-1%,-10%,2%,-35%
CC(C)CN1CN(Cc2ccccc2)CNC1=S,9,-1%,11%,5.6µM*,4µM*
O=c1ccc2ccc(OS(=O)(=O)O)cc2o1,/,/,/,7%,-4%
C/C(=C\C(=S)Nc1ccccc1)Nc1ccc2ccccc2c1,7,0%,?,3.5µM*,5.6µM*
S=c1[nH]nc(-c2ccc3c(c2)OCO3)n1-c1ccccc1,8,0%,?,11µM*,8.9µM*
COCCOC(=O)c1c(C)nc(SCC(=O)Nc2ccc(OC)cc2)c(C#N)c1-c1ccco1,-4,0%,23µM*,-6%,-3%
C[C@H]1CN([C@@H](C)CO)C(=O)c2cc(NC(=O)C3CCCCC3)ccc2O[C@H]1CN(C)C(=O)Nc1ccc2c(c1)OCO2,-1,0%,1.3µM*,/,/
COCCN1Cc2cccc(C(=O)Nc3cccc(-c4nc5ccccc5[nH]4)c3)c2C1=O,7,0%,4.1µM*,-16%,-25%
CCOC(=O)C1=C(O)/C(=C/c2ccccn2)SC1=Nc1ccc(Cl)cc1,20,0%,21µM*,-28%,-25%
CC1(C)CC(=O)C(C=Nc2cccnc2)=C(O)C1,-4,-1%,-1%,-7%,-21%
Cc1cnc(CNc2ccnc(-c3ccc(C(=O)N(C)C)cc3)n2)cn1,/,/,/,9%,-7%
CC(Sc1nnnn1C)C(=O)Nc1ccc2c(c1)OCCO2 (stereo unspecified),8,0%,0%,-4%,0%
